Where “and” joins values, the source holds several entries; their conditions need not be identical. Identical values can stand only once. Compounds without any hit were thinned out: in the full panel of roughly 83,000, 20% have a hit.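 48-hour exposure, single concentration, 96-well plates; percent growth endpoint where 0 means no net growth. Active: below 10.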 Calls of active or inactive are those of the source.
System: MDA-MB-468 breast
Assay: NCI-60 one-dose screen, 48 h (100 = growth as untreated, 0 = no growth, -100 = all killed)
Details: 10 µM unless noted

| Compound | growth |
| --- | --- |
| O=C(Cn1ccc2ccccc21)Nc1ccc(-c2nc3ccccc3s2)cc1 | -50.2% (active) |
| CC(C)(C)Nc1nc2c(OCCc3ccccc3)cccn2c1-c1ccc(O)cc1 | 26% (inactive) |
| CC1CN(Cc2ccccc2)C(=O)NC1=O (stereo not given) | 111% (inactive) |
| Cc1[nH]c(C(=O)Nc2ccc(C(=O)NCC3CCNCC3)cc2OC(C)C)c(Cl)c1Cl | 21.5% (inactive) |
| O=S(=O)(Nc1ncccn1)c1ccc(Nc2ccc3nnc(-c4ccncc4)n3n2)cc1 | 103% (inactive) |
| COc1cc(-c2nc(N)n(CC(=O)Nc3ccc(/C(C)=N\O)cc3)n2)cc(OC)c1OC | 104% (inactive) |
| Cc1ccccc1-n1nnc(C(=O)Nc2ccc(-c3ccccc3)cn2)c1C | 4.89% [50 µM] (active) |
| Fc1ccc(-c2cc3nc(C(Cl)Cl)nc(-c4ccco4)n3n2)cc1 | -43.6% (active) |
| Cc1cccc(NC(=O)CCc2ccc(N3C(N)=NC(N)=NC3(C)C)cc2)c1 | 39.9% (inactive) |
| O=C(CCC(C(=O)c1ccccc1)c1ccccc1)c1ccccc1 (stereo not given) | 35.9% (inactive) |
| CCOC(=O)Cn1nnc(-c2ccc(OCc3ccccc3F)cc2)n1 | 90.4% (inactive) |
| COc1ccc(C(=O)CSc2nc3c(c(Nc4ccc(S(N)(=O)=O)cc4)n2)CCCC3)cc1 | 108% (inactive) |
| CCOS(=O)(=O)c1c(C(C)C)cc(C(C)C)cc1C(C)C | 102% (inactive) |
| CC(=O)ON1CCCC(P(=O)(OCCSC(=O)C(C)(C)C)OCCSC(=O)C(C)(C)C)C1=O (stereo not given) | 32% (inactive) |
| COc1cccc(NC(=O)Nc2ccc(Nc3ncnc4[nH]c(C)c(C)c34)cc2)c1 | 112% (inactive) |
| CCCCN(CCCC)CCC(=O)c1ccc(OC)c2ccccc12 | -18.7% (active) |
| CC(=O)OC1/C=C\CC/C=C\C1 (stereo not given) | 109% (inactive) |
| COc1cc(Nc2nc3ccccc3nc2NS(=O)(=O)c2ccc(NC(=O)c3ccc(C)c(OC)c3)cc2)cc(OC)c1 | 72.6% (inactive) and -30.3% (active) |
| COc1ccc(C(=O)c2cc3c(OC)c(OC)c(OC)cc3[nH]2)cc1 | 20.6% (inactive) |
| O=S(=O)(NCCCNc1nccc(-c2c(-c3ccccc3)nc3sccn23)n1)c1ccc(F)cc1 | 35.5% (inactive) |
| CC(C)Oc1ccc2cc(-c3nn(CC4CCNCC4)c4ncnc(N)c34)ccc2c1 | 84.8% (inactive) and -20% (active) |
| OB(O)c1cccc(-c2nc3ccc4[nH]ncc4c3c3c2CCCC3)c1 | 59.3% (inactive) |

| Compound | growth |
| --- | --- |
| Cc1ccc(Cl)cc1NC(=O)N(C)CCO | 132% (inactive) |
| CC(=O)O[C@H]1CC[C@@]2(C)[C@@H](CC[C@@H]3[C@@H]2CC[C@@]2(C)[C@H]3CC[C@]2(O)C(C)=O)C1 | 94.1% (inactive) |
| Nc1ncn([C@@H]2O[C@H](CO)[C@@H](O)C2(F)F)c(=O)n1 | 71.4% (inactive) |
| O=S(=O)(O)CC(O)CN1CCN(CCO)CC1 (stereo not given) | 105% (inactive) |
| CCCCCCOC(=O)CC1=C(C)/C(=C/c2[nH]c(-c3ccc[nH]3)cc2OC)N=C1C | -59.7% (active) |
| O=C(Cn1c(-c2ccccc2)nc2cc(Cl)c(Cl)cc21)N=Nc1c(O)[nH]c2ccc(Cl)cc12 | 61.7% (inactive) |
| COc1ccc(CCNc2nc(SC)nc(-c3cccc([N+](=O)[O-])c3)c2C#N)cc1OC | 84.8% (inactive) |
| C=CCC(O)C=C (stereo not given) | 102% (inactive) |
| O=C(CCl)c1ccc2c(c1)CCCC2 | 116% (inactive) |
| COc1cc(-c2nc(NC(C)=O)sc2-c2ccnc(NCCNS(=O)(=O)c3ccccc3)n2)ccc1Cl | 20.8% (inactive) |
| Cn1cnc2nc(Cl)nc(Cl)c21 | 21.7% (inactive) |
| O=C1Cc2cc(O)ccc2O1 | 103% (inactive) |
| COc1ccc(C2C=C(c3ccc(N)cc3)N=C3SC=CN32)cc1OC (stereo not given) | 101% (inactive) |
| CS(=O)(=O)c1nccc(-c2c(-c3ccc(F)c(OCCc4ccccc4)c3)nc3sccn23)n1 | -83.4% (active) |
| COc1ccc(C(=O)/C=C/c2ccc(C)cc2)cc1S(N)(=O)=O | 60.4% (inactive) |
| CC1(C)CC[C@]2(C(N)=O)CC[C@]3(C)C(=CC[C@@H]4[C@@]5(C)C/C(=C/c6cccnc6)C(=O)C(C)(C)[C@@H]5CC[C@]43C)[C@@H]2C1 | -17.1% [100 µM] (active) |
| O=[N+]([O-])c1ccc(C(c2ccccc2)c2ccccc2)cc1 | 101% (inactive) |
| Cc1cccc(-c2nc(C(C)C)sc2-c2ccnc(NCCCNS(=O)(=O)c3ccc(Cl)cc3)c2)c1 | 55.2% (inactive) |
| CN(C)CCCOc1ccc(C(=C(c2ccccc2)C2CCCC2)c2ccc(OCCCN(C)C)cc2)cc1 | -78.9% (active) |
| COc1ccc(NC(=S)/N=c2\oc3c(OC)cccc3cc2-c2cc3ccccc3[nH]2)cc1 | 82.1% (inactive) |
| CN1C(=O)C(=Cc2coc3ccc(Br)cc3c2=O)C(=O)N(C)C1=O | 102% (inactive) |
| COc1cccc(-c2[nH]c(=S)ncc2C(=O)c2ccccc2)c1 | 59.4% (inactive) |

| Compound | growth |
| --- | --- |
| c1coc(CSc2ncnc3nc[nH]c23)c1 | 96% (inactive) |
| CN1C[C@@H](c2ccc(Cl)cc2)[C@]2(NC(=S)N(c3ccc(F)c(Cl)c3)C2=O)[C@@]12C(=O)NC1C=CC(Cl)=C[C@H]12 (stereo not given in full) | 48.8% (inactive) |
| COc1c(Cl)cc(Cl)c2ccc(C=C3C(=O)N(C)C(=O)N(C)C3=O)nc12 | 107% (inactive) |
| CN(C)CCCOc1ccc(OCCCN(C)C)c2c1C(=O)c1ccccc1C2=O | -33.7% (active) |
| c1ccc(-n2nnnc2-c2cccc3ccccc23)cc1 | -22.5% (active) |
| O=C(Nc1cccc(Cl)c1)c1cc(N=Nc2ccc([N+](=O)[O-])cc2Cl)ccc1O | 67.8% (inactive) |
| COc1ccc(C/C(C)=C(/c2ccc(OCCN3CCCCCC3)cc2)c2ccc(OC(=O)c3ccccc3)cc2)cc1 | 111% (inactive) |
| CSc1nc(NCCO)c(C#N)c(-c2cccc(N)c2)n1 | 116% (inactive) |
| Cc1ccccc1NC(=O)N/C(N)=N/c1nc(C)c(C)s1 | -7.08% (active) |
| Cc1c(C(=O)N[C@@H](Cc2ccccc2)C(=O)C(=O)NCc2ccc(F)cc2)[nH]c2ccccc2c1=O | 94.5% (inactive) |
| COc1cc2nc3c(=O)n(-c4ccc(C#N)cc4)cnn3c(=O)c2cc1OC | 97.4% (inactive) |
| CC(=O)[C@H]1CCC/C=C/[C@@H]2C[C@H](O)C[C@H]2[C@H](O)/C=C/C(=O)O1 | -34.9% (active) |
| CCOC(=O)c1c(NCC(=O)Nc2cccc([N+](=O)[O-])c2)sc(C(C)=O)c1C | -22.5% (active) |
| O=S(=O)(NCCCNc1nccc(-c2cn(-c3ccccc3)nc2-c2ccc(Cl)c(O)c2)n1)c1ccccc1 | 59.7% (inactive) |
| O=C(Nc1cccc([N+](=O)[O-])c1)NN1CCCCCC1 | 88.7% (inactive) |
| CCN1CCN(Cc2ccc(NC(=O)Nc3nc(-c4cc(OC)c(OC)c(OC)c4)cs3)cc2C(F)(F)F)CC1 | -0.339% (active) |
| COc1ccc(C(=O)N2NC(=O)/C(=C/c3ccccc3F)N=C2c2ccccc2)cc1 | 105% (inactive) |
| Fc1cc(-c2ncc(-c3cc(F)c(F)c(F)c3)c(NC3CCCCCC3)n2)cc(F)c1F | 99% (inactive) |
| CN(C)CC(=O)c1ccc2cc(Br)c3ccccc3c2c1 | 72.1% (inactive) |
| COC(=O)C1=C(C(=O)OC)C23C=C(C)C1C2=C(C)C1(CC1)[C@@](C)(O)C3=O (stereo not given in full) | -54.2% (active) |
| C=CC(=O)N1CC=C(c2cc3c(N[C@H](C)c4ccccc4)ncnc3[nH]2)CC1 | 33.3% (inactive) |
| CCCCCC(C)(CC(=O)O)CC(=O)O | 95.3% (inactive) |

| Compound | growth |
| --- | --- |
| CCN1C(=O)N(CC)C2Nn3c(s/c(=C\c4cccc(F)c4)c3=O)=NC21 (stereo not given) | 17.8% (inactive) |
| O=C(NCCO)C(F)(F)F | 116% (inactive) |
| Nc1nc(N)nc(NCc2ccccc2)n1 | 114% (inactive) |
| NS(=O)(=O)c1ccc(-n2cc(-c3cccc(NC(=O)c4ccc(N5CCOCC5)c(C(F)(F)F)c4)c3)nn2)cc1 | 36.7% (inactive) |
| Cc1ccc2c(n1)C(=O)C(Cl)=C(Nc1ccc(C#N)cc1)C2=O | 51.4% (inactive) |
| COc1ccc(OC)c(Cn2cc3c(c2)-c2oncc2CC3)c1 | 3.48% (active) |
| OC1OC(COC(c2ccccc2)(c2ccccc2)c2ccccc2)C(O)C(O)C1O (stereo not given) | 89.7% (inactive) |
| N[C@@H](CO)C(=O)O | 103% (inactive) |
| C1CCC([PH+](C2CCCCC2)C2CCCCC2[PH+](C2CCCCC2)C2CCCCC2)CC1.[Au].[CH-]1CCCCC1C1CCCC[N-]1 (stereo not given) | -33.9% (active) |
| O=C(/C=C/c1ccc(Cl)cc1)c1ccc(Nc2nc(NCCO)nc(Nc3ccc(Cl)cc3)n2)cc1 | 68.4% (inactive) |
| Cc1ccccc1Nc1nc(SC(C)C)nc(-c2ccccc2)c1C#N | 74.8% (inactive) |
| COc1ccc2c(c1)C(=O)/C(=C/c1ccc([N+](=O)[O-])s1)O2 | -22.9% (active) |
| O=C1c2cccc3cccc(c23)C(=O)N1N1C(=O)c2cccc3c(N4CCNCC4)ccc(c23)C1=O | 91% (inactive) |
| CC(C)CSc1nc(Nc2ccccc2)c(C#N)c(-c2ccc(F)cc2)n1 | 16.4% (inactive) |
| CN1C(=O)N(C)C2C1NN=c1s/c(=C\c3ccsc3)c(=O)n12 (stereo not given) | 34.3% (inactive) |
| N#Cc1c(-c2ccccc2)cc(-c2ccccc2)n(CC(=O)O)c1=O | 37.8% (inactive) |
| O=C1CCC(C(=O)NN(c2ccccc2)c2ccccc2)N1 (stereo not given) | 94.5% (inactive) |
| O=C1CSC(c2c(Cl)cccc2Cl)N1c1nc(Cl)cc(=O)[nH]1 (stereo not given) | 117% (inactive) |
| COc1ccc(/C=C/C(=O)c2ccc(-n3cc(CN4CCN(c5cc6c(cc5F)c(=O)c(C(=O)O)cn6C5CC5)CC4)nn3)cc2)cc1OC | -7.19% (active) |
